Screen size: about 5,500 compounds; about 2,000 (36%) were called active. Not shown: some 18% with an inconclusive outcome. Rule as the data show it: active = normalized growth mostly below about 0.91 (no sharp cut-off); inconclusive = no clear call, values can overlap the other calls; inactive = mostly above about 0.92. The list shows a part of the results.
Assay: chemical genetic growth profiling, strain panel (AID 1159580);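 also: tested at 20 µM; growth read once vehicle control cultures reached saturation at 30 °C; 1 = growth at the plate median or of vehicle wells; lower values mean less growth of the strain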
Settings: growth OD

Measured: normalized growth

O=C1C=C(O)c2ccccc2C1=O
inactive: S. cerevisiae deletion strains, locus YJR043C, strain POL32, active compounds read low 1.01 | S. cerevisiae deletion strains, locus YKL009W, strain mrt4, active compounds read low 1.04 | S. cerevisiae deletion strains, locus YKL068W, active compounds read low 0.942 | S. cerevisiae deletion strains, locus YKL085W, strain MDH1 (second series), active compounds read low 0.947 | S. cerevisiae deletion strains, locus YKL085W, strain MDH1, active compounds read low 0.947 | S. cerevisiae deletion strains, locus YKL160W, strain elf1, active compounds read low 0.912 | S. cerevisiae deletion strains, locus YKR001C, strain vps1, active compounds read low 0.9 | S. cerevisiae deletion strains, locus YKR091W, strain srl3, active compounds read low 0.961 | S. cerevisiae deletion strains, locus YLL001W, strain dnm1, active compounds read low 0.937 | S. cerevisiae deletion strains, locus YLL026W, active compounds read low 0.952 | S. cerevisiae deletion strains, locus YLL041C, strain sdh2, active compounds read low 0.939 | S. cerevisiae deletion strains, locus YLR027C, strain aat2, active compounds read low 0.935 | S. cerevisiae deletion strains, locus YLR039C, strain RIC1, active compounds read low 0.71 | S. cerevisiae deletion strains, locus YLR058C, strain SHM2, active compounds read low 0.949 | S. cerevisiae deletion strains, locus YLR102C, strain apc9, active compounds read low 0.982 | S. cerevisiae deletion strains, locus YLR113W, strain HOG1, active compounds read low 0.867 | S. cerevisiae deletion strains, locus YLR221C, strain rsa3, active compounds read low 0.925 | S. cerevisiae deletion strains, locus YLR258W, strain gsy2, active compounds read low 0.944 | S. cerevisiae deletion strains, locus YLR262C, strain YPT6, active compounds read low 0.82 | S. cerevisiae deletion strains, locus YLR268W, strain sec22, active compounds read low 0.923 | S. cerevisiae deletion strains, locus YLR320W, strain mms22, active compounds read low 0.949 | S. cerevisiae deletion strains, locus YLR330W, strain CHS5, active compounds read low 0.959 | S. cerevisiae deletion strains, locus YLR342W, strain FKS1 (second series), active compounds read low 1.04 | S. cerevisiae deletion strains, locus YLR342W, strain FKS1, active compounds read low 0.948 | S. cerevisiae deletion strains, locus YLR357W, strain rsc2, active compounds read low 0.932 | S. cerevisiae deletion strains, locus YLR370C, strain arc18, active compounds read low 0.941 | S. cerevisiae deletion strains, locus YLR371W, strain rom2, active compounds read low 0.966 | S. cerevisiae deletion strains, locus YLR384C, strain iki3, active compounds read low 0.971 | S. cerevisiae deletion strains, locus YLR418C, strain cdc73, active compounds read low 0.894 | S. cerevisiae deletion strains, locus YML016C, strain PPZ1, active compounds read low 0.956 | S. cerevisiae deletion strains, locus YML032C, strain rad52, active compounds read low 0.907 | S. cerevisiae deletion strains, locus YML120C, strain ndi1, active compounds read low 0.93 | S. cerevisiae deletion strains, locus YML124C, strain tub3, active compounds read low 0.964 | S. cerevisiae deletion strains, locus YMR078C, strain ctf18, active compounds read low 0.989 | S. cerevisiae deletion strains, locus YMR125W, strain sto1, active compounds read low 0.954 | S. cerevisiae deletion strains, locus YMR129W, active compounds read low 0.937 | S. cerevisiae deletion strains, locus YMR205C, strain PFK2, active compounds read low 0.994 | S. cerevisiae deletion strains, locus YMR223W, strain ubp8, active compounds read low 0.944 | S. cerevisiae deletion strains, locus YMR307W, strain GAS1, active compounds read low 0.863 | S. cerevisiae deletion strains, locus YNL067W, strain RPL9B, active compounds read low 0.966 | S. cerevisiae deletion strains, locus YNL071W, strain lat1, active compounds read low 0.945 | S. cerevisiae deletion strains, locus YNL128W, strain TEP1, active compounds read low 0.974 | S. cerevisiae deletion strains, locus YNL183C, strain NPR1, active compounds read low 0.884 | S. cerevisiae deletion strains, locus YNL209W, strain ssb2, active compounds read low 0.941 | S. cerevisiae deletion strains, locus YNL233W, strain BNI4, active compounds read low 0.978 | S. cerevisiae deletion strains, locus YNL248C, strain rpa49, active compounds read low 0.951 | S. cerevisiae deletion strains, locus YNL250W, strain rad50, active compounds read low 0.953 | S. cerevisiae deletion strains, locus YNL271C, strain bni1, active compounds read low 0.941 | S. cerevisiae deletion strains, locus YNL298W, strain CLA4, active compounds read low 0.968 | S. cerevisiae deletion strains, locus YNL307C, strain MCK1, active compounds read low 0.968 | S. cerevisiae deletion strains, locus YNL322C, strain KRE1 (second series), active compounds read low 0.944 | S. cerevisiae deletion strains, locus YNL322C, strain KRE1, active compounds read low 0.971 | S. cerevisiae deletion strains, locus YNR049C, strain mso1, active compounds read low 0.958 | S. cerevisiae deletion strains, locus YNR052C, strain pop2, active compounds read low 0.941 | S. cerevisiae deletion strains, locus YOL006C, strain TOP1, active compounds read low 0.865 | S. cerevisiae deletion strains, locus YOL012C, strain htz1 0.668 | S. cerevisiae deletion strains, locus YOL147C, strain pex11, active compounds read low 0.955 | S. cerevisiae deletion strains, locus YOR001W, strain rrp6, active compounds read low 0.931 | S. cerevisiae deletion strains, locus YOR061W, strain CKA2, active compounds read low 0.979 | S. cerevisiae deletion strains, locus YOR069W, strain VPS5, active compounds read low 0.971 | S. cerevisiae deletion strains, locus YOR070C, strain gyp1, active compounds read low 0.956 | S. cerevisiae deletion strains, locus YOR080W, strain dia2, active compounds read low 0.951 | S. cerevisiae deletion strains, locus YOR083W, strain WHI5, active compounds read low 0.904 | S. cerevisiae deletion strains, locus YOR136W, strain idh2, active compounds read low 0.952 | S. cerevisiae deletion strains, locus YOR144C, strain elg1, active compounds read low 0.966 | S. cerevisiae deletion strains, locus YOR184W, strain ser1, active compounds read low 0.918 | S. cerevisiae deletion strains, locus YOR265W, strain rbl2, active compounds read low 0.944 | S. cerevisiae deletion strains, locus YOR270C, strain vph1, active compounds read low 0.846 | S. cerevisiae deletion strains, locus YOR290C, strain snf2, active compounds read low 0.902 | S. cerevisiae deletion strains, locus YOR316C, strain cot1, active compounds read low 0.98 | S. cerevisiae deletion strains, locus YPL078C, strain atp4, active compounds read low 0.897 | S. cerevisiae deletion strains, locus YPL106C, strain sse1, active compounds read low 0.866 | S. cerevisiae deletion strains, locus YPL241C, strain CIN2, active compounds read low 0.967 | S. cerevisiae deletion strains, locus YPR119W, strain clb2, active compounds read low 0.966 | S. cerevisiae deletion strains, locus YPR141C, strain kar3, active compounds read low 0.948 | S. cerevisiae deletion strains, locus YPR163C, strain tif3, active compounds read low 0.995 | S. cerevisiae deletion strains, locus YPR167C, strain met16, active compounds read low 0.956 | S. cerevisiae deletion strains, strain wtn01, active compounds read low 0.967 | S. cerevisiae strains, strain wild type, active compounds read low 0.978
active: S. cerevisiae deletion strains, locus YJR066W, strain TOR1, active compounds read low 0.825 | S. cerevisiae deletion strains, locus YKR026C, strain gcn3, active compounds read low 0.919 | S. cerevisiae deletion strains, locus YLR262C, strain YPT6 (second series), active compounds read low 0.738 | S. cerevisiae deletion strains, locus YMR058W, strain fet3, active compounds read low 0.872 | S. cerevisiae deletion strains, locus YMR231W, strain pep5, active compounds read low 0.919 | S. cerevisiae deletion strains, locus YOR106W, strain vam3, active compounds read low 0.863 | S. cerevisiae deletion strains, locus YOR231W, strain MKK1, active compounds read low 0.797 | S. cerevisiae deletion strains, locus YPL051W, strain arl3, active compounds read low 0.873 | S. cerevisiae deletion strains, locus YPL240C, strain hsp82, active compounds read low 0.918 | S. cerevisiae deletion strains, locus YPL256C, strain CLN2, active compounds read low 0.818

Source: PubChem BioAssay AID1159580 (chemical genetic matrix, 2015)
